For 40 compounds, activation results are on record in PubChem BioAssay (NCATS).

Molecules are shown by their SMILES. “And” between values parts separate entries of the source, which are not always exact repeats. Equal values may be shown once. Results filed as inconclusive are left out. The source made the active and inactive calls. Calls come from the whole dose curve; as a rule, active = well fitted curve in the direction sought with a large enough effect in the signal ratio, with a control signal flat; inconclusive = small, poorly fitted or top-dose-only effect, or a change in a side signal; inactive = no such curve, though single readings can be large or run the other way; the % refers to the signal ratio.

In the test the target is Glucocorticoid receptor (Homo sapiens) (UniProt P04150). In words: qHTS assay for small molecule agonists of glucocorticoid receptor signaling (AID 588532). Conditions: HeLa MMTV-bla, beta-lactamase ratio, agonist, 18 h; stronger effect = higher value; percent of dexamethasone control, DMSO zero. An excerpt: NIH Chemical Genomics Center [NCGC] U.S. Environmental Protection Agency [EPA] National Institutes of Environmental Health Sciences [NIEHS] National Toxicology Program [NTP] NCGC Assay Overview The Glucocorticoid receptor (GR), a nuclear receptor subfamily member and its natural ligands includes […] etc. The GR is a validated drug target for inflammation. GR ligands such as dexamethasone are clinically available as anti-inflammatory drugs. Glucocorticoids implicate role in carbohydrate, protein and lipid metabolisms and programmed cell death. They are also a component of many chemotherapy regimens for the treatment of leukemias, lymphomas, and myelomas because of their role in the induction of apoptosis.
Glucocorticoid receptor (Homo sapiens), sequence (P04150 whole entry, looked up): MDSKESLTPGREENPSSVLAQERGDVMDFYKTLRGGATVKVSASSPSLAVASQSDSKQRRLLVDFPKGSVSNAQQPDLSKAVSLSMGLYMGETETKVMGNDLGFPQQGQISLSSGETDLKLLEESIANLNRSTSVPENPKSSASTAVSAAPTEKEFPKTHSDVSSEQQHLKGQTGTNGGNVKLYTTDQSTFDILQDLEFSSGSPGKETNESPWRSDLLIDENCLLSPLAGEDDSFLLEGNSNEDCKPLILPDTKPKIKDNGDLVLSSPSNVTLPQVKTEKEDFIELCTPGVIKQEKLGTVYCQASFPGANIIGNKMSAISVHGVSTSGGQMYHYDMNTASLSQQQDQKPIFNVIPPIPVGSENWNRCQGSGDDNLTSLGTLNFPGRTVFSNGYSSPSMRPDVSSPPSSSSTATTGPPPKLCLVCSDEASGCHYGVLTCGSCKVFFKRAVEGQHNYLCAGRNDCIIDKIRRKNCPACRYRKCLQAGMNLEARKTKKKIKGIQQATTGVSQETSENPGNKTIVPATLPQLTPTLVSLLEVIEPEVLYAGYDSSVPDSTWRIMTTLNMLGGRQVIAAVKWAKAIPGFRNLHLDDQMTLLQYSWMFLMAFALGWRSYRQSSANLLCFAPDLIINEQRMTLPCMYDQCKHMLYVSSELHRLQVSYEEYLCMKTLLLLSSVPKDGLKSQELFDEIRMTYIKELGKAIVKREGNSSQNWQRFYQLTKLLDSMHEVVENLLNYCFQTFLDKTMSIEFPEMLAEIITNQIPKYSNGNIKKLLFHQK
NCGC Assay Protocol Summary Using a beta-lactamase reporter-gene under control of glucocorticoid response element (GRE), a cell-based assay [CellSensor MMTV-bla HeLa cell line assay developed by Invitrogen] was used to measure GR ligands signaling. CellSensor MMTV-bla HeLa cells were used with assay medium containing 1% charcoal/dextran treated FBS, 0.1 mM NEAA, 1 mM sodium pyruvate and 25mM HEPES. The assay was performed in clear bottom black Greiner 1536-well plates. Dexamethasone and Mifepristine were used in the screen as agonist and antagonist positive controls respectively. Library compounds were measured for their ability to stimulate the reporter gene activity. Compounds were screened in a titration series in 1536-well format. The fluorescence intensity (405 nm excitation, 460/530 nm emission) was measured using an EnVision plate reader. Data was normalized relative to Dexamethasone control (0.1 uM, 100%), and DMSO only wells (basal, 0%). Concentration-response titration points for each compound were fitted to the Hill equation yielding concentrations of half-maximal stimulation (EC50) and maximal response (efficacy) values. qHTS protocol for GR beta-lactamase assay in agonist mode [Step] [Parameter] [Value] [Description] 1. Reagent; 6 uL; 1500 cells/well 2. Incubation; 37 C for 3-5 hrs 3. Compounds; 23 nL; 0.59 nM to 92 uM 4. Controls (Dexamethasone); 23 nL, - One column with dose response, start 4.6uM, 1:3 dilutions in duplicates - Final concentrations of 0.1 uM and 2 nM in two columns 5. Incubation; 37 C for 18 hrs 6. Detection reagent; 1 uL of CCF4-dye 7. Incubation; RT for 2 hrs 8. Detection; Fluorescence; Envision plate reader
For orientation: qHTS replaces the single test concentration by a dilution series.
With `Cc1c(N)cccc1Cl`, the activation is -4.07% (inactive).

As for `Cc1ccc(N)cc1[N+](=O)[O-]`, the activation is 0.881% (inactive).

On to `CC(=O)Nc1cccc(C)c1`, for which the activation was -1.44% (inactive).

As for `O=C(Cl)c1ccc([N+](=O)[O-])cc1`, the activation was -2.19% (inactive).

`O=C1OC(=O)c2ccccc21`: the activation was 8.87% (inactive).

As for `Oc1ccc(O)c2c(O)cccc12`, the activation is -3.75% (inactive).

Turning to `CC(=O)OC(C(=O)c1ccccc1)c1ccccc1` (stereo not given), the activation was 8.92% (inactive).

In the case of `CCc1ccc(C(c2ccc(CC)cc2)C(Cl)Cl)cc1`, the activation is 1.14% (inactive).

Regarding `CCCCC(CC)COP(=O)(OCC(CC)CCCC)OCC(CC)CCCC` (stereo not given), the activation is -3.34% (inactive).

As to `C=C(C#N)C(=O)OCC`, the activation was -0.945% (inactive).

With `COc1ccc(C)cc1N`, the activation is 9.32% (inactive).

For `NC(=O)c1ccc([N+](=O)[O-])cc1`, the activation is 1.08% (inactive).

Regarding `O=C(OCc1ccccc1)c1ccccc1O`, the activation was -2.46% (inactive) and -9.77% (inactive).

As to `c1c[nH]cn1`, the activation is -7.19% (inactive).

`Brc1cc(Oc2cc(Br)c(Br)c(Br)c2Br)c(Br)c(Br)c1Br`: the activation was -9.25% (inactive) and -1.53% (inactive).

With `Nc1ccc2c(c1)C(=O)c1ccccc1C2=O`, the activation was -3.44% (inactive) and 1.5% (inactive).

For the compound `C=CC(C)(O)CCCC(C)CCCC(C)CCCC(C)C` (stereo not given), the activation is 1.44% (inactive).

In the case of `c1ccc2c(c1)ccc1ccccc12`, the activation is 3.65% (inactive) and 10.6% (inactive).

For `C=C1CC[C@H](O)C/C1=C/C=C1\CCC[C@]2(C)[C@@H]([C@H](C)CCCC(C)C)CC[C@@H]12`, the activation is -3.67% (inactive).

In the case of `COc1ccc(C(=O)Nc2ccccc2)cc1[N+](=O)[O-]`, the activation is -1.05% (inactive).

For the compound `CC(=O)OC1CC(C)OC(C)O1` (stereo not given), the activation is 0.225% (inactive) and -13.7% (inactive).

Turning to `CN(C)c1ccc(Cc2ccc(N(C)C)cc2)cc1`, the activation was 7.64% (inactive) and -3.57% (inactive).

For the compound `Cc1ccc(S(N)(=O)=O)cc1`, the activation was 1.06% (inactive) and -7.61% (inactive).

On to `OCC(CBr)(CBr)CBr`, for which the activation is 0.0544% (inactive).

On to `Nc1cc(C(=O)O)c(O)c(S(=O)(=O)O)c1`, for which the activation is 1.03% (inactive).

Take `Nc1cnn([C@@H]2O[C@H](CO)[C@@H](O)[C@H]2O)c(=O)n1`: the activation was -5.2% (inactive).

Regarding `c1ccc2ncccc2c1`, the activation is -12.1% (inactive).

On to `CC(/C=C/C=C(C)/C=C/C(=O)O)=C\C=C\C=C(C)\C=C\C=C(C)\C=C\C(=O)O`, for which the activation is 1.99% (inactive).

Turning to `O=c1[nH]ncc2ccccc12`, the activation was -0.672% (inactive).

Take `S=C(NC1CCCCC1)NC1CCCCC1`: the activation is 9% (inactive).

On to `CCOc1ccc2nc(N)sc2c1`, for which the activation is -9.89% (inactive).

On to `Cc1ccc(O)c(N)c1`, for which the activation is 4.97% (inactive).

Take `Nc1cc([N+](=O)[O-])ccc1O`: the activation is -3.65% (inactive) and -4.48% (inactive).

For the compound `Cc1cc2nc(N)sc2cc1C`, the activation is -1.47% (inactive).

Turning to `Clc1nc2ccccc2nc1Cl`, the activation is 3.19% (inactive).

As for `c1cc2c3c(c1)ccc1cccc(c13)C2`, the activation is -6.79% (inactive).

With `CC(C)COC(=O)COc1cc(Cl)c(Cl)cc1Cl`, the activation is -3.56% (inactive).

In the case of `C=CC1CO1` (stereo not given), the activation is -10.4% (inactive).

With `C[Si](C)(C)Cl`, the activation was 10.5% (inactive).

On to `OCC(CO)(CBr)CBr`, for which the activation is -3.06% (inactive).
